Test results from ChEMBL document CHEMBL3988442, “University of Dundee, Small-Polar-MMV Screening Library” (2021).

Target: AMP-activated protein kinase, AMPK (Homo sapiens) (UniProt P54646+O43741+P54619+Q9UGJ0+Q9Y478+Q13131+Q9UGI9)
Assay: AMP-dependent Kinase enzyme assay. An in vitro enzyme assay that detects ADP turnover that is directly proportional to AMPK activity. This uses naive AMPK that is activated during the assay with MK-8722
Format: functional
Set-up: scale not given: direction of the effect not stated beside the values
Conditions: 30 µM

Row | SMILES | Percent Effect [%]
1 | CC(C)NC(=O)N1CCCCCC1C1CCN(c2ncccn2)CC1 (stereo not given) | -6.91
2 | CCN1CCC(CC(=O)NCCc2nc(N)cc(O)n2)CC1 | 0.153
3 | Cc1nccn1CCCN1CCCC(c2nccn2C)C1 (stereo not given) | -14.7
4 | CCCc1ccc(CN2CCC3(CCC(=O)N(CCO)C3)CC2)o1 | 12.9
5 | CC(C)(NCCCOc1ccc(C#N)cc1)c1nccs1 | 3.77
6 | CC1CCN(Cc2ccccc2CNC(=O)C2CNC(=O)N2)CC1 (stereo not given) | -1.18
7 | Cc1cc(C)cc(OCCN(C)C2CCOC2=O)c1 (stereo not given) | -0.216
8 | Cc1c(NC(=O)N(C)CCO)cccc1OC1CCCC1 | -3.01
9 | CS(=O)(=O)NCC1CCCN(Cc2ccccc2F)C1 (stereo not given) | -6.5
10 | Cc1nc(CN(C)Cc2csc(-c3cccs3)n2)co1 | 10.3
11 | Cc1nnc(N2CCc3cncnc3C2)c(C#N)c1C | -187
12 | N#Cc1cc(S(N)(=O)=O)ccc1N1CCc2c(Cl)cccc2C1 | 17.4
13 | CCOCCC(=O)NCC1CCCO1 (stereo not given) | 0.034
14 | Cc1cc(C)nc(N2CC[C@H](Oc3ccccc3F)[C@@H](O)CC2)n1 | 21.5
15 | CCn1cc(C(=O)NCCN2CCCc3ccccc32)c(C)n1 | 7.97
16 | Cc1cc(=O)c2cc(F)ccc2n1CC(=O)O | 7.06
17 | CCc1nnc2n1CCN(c1nc(C)cc(N(C)C)n1)C2 | -7.79
18 | O=C(CCn1cccn1)NCCOc1ncc(Cl)cc1Cl | 2.54
19 | CS(=O)(=O)Cc1noc(CN(Cc2ccco2)c2ccccc2)n1 | 3.02
20 | Cc1ccc(-c2noc(C3CCN3C(=O)c3cc[nH]n3)n2)s1 (stereo not given) | 16

Row | SMILES | Percent Effect [%]
21 | CC1(C)OC(=O)N(CCCOc2ccc(F)cc2)C1=O | -0.642
22 | Cc1ncsc1CCN(C)C(=O)c1ccc(CN2CCCCC2)cc1 | 5.27
23 | CN(Cc1ccncc1)c1cncc(Br)c1 | 3.2
24 | O=C(Cn1cc(Cl)cn1)N1CCNC1=O | -8.6
25 | Cc1cc(C(=O)N2CC[C@@]3(O)CCN(C(=O)N4CCCC4)C[C@H]3C2)no1 | 5.71
26 | Cc1c(CN2CCc3[nH]cnc3C2C(=O)O)[nH]c2ccc(F)cc12 (stereo not given) | 3.73
27 | O=C(O)c1ccn(-c2ccc(NC(=O)c3ccccc3Cl)cc2)n1 | 5.04
28 | Cc1ncsc1C(=O)N1CC[C@@]2(O)CCN(C(=O)N3CCCC3)C[C@H]2C1 | -1.97
29 | CCN1CCC(CC(=O)NCc2nc(C)cc(C)n2)CC1 | 9.34
30 | CC(C)(CN1CCC2(CCNCC2)CC1)N1CCOCC1 | 0.354
31 | Cc1ccnc2c1NC(=O)CN2C(=O)CCc1ccccc1 | -1.93
32 | CC(NC(=O)C1CCCCC1)c1cc(O)nc(-c2cccnc2)n1 (stereo not given) | 5.58
33 | Cc1cc(C2CCCN(Cc3nc(Cc4ccccc4)no3)C2)n[nH]1 (stereo not given) | 3.74
34 | O=C(c1cnn[nH]1)N(Cc1ccncc1)CC1CCCO1 (stereo not given) | -5.18
35 | Cc1ccccc1Cc1nc(CSc2nnc(N)n2C)no1 | 2.88
36 | Cc1n[nH]c(C)c1CCc1ccc(S(C)(=O)=O)cc1 | 0.986
37 | Cc1csc(C(=O)N2CCC(S(C)(=O)=O)CC2)c1 | -2.86
38 | COc1c(CNCC(=O)N2CCN(C)CC2)c(C(C)C)nn1C | -12.4
39 | Cc1nc(CN2CCc3ccc(S(N)(=O)=O)cc32)oc1C | -7.39
40 | O=C(CCn1cc(Cl)cn1)N1CCC2(CC1)OCCCC2O (stereo not given) | -8.21
